High-throughput results (PubChem BioAssay)
VACV E9 pol inh: inhibitors of vaccinia virus processive DNA synthesis (E9 polymerase) | normalized absorbance, % (concentration not given with the values) | actives 0.94% (n = 46,000) | in vitro processive DNA synthesis, absorbance read-out; hits give low values | AID 493162; in the data active = normalized absorbance mostly below about 85%, no sharp cut-off; inactive = mostly above about 86%
An asterisk follows results filed as active; ! = repeats disagree. This is one part of a sample in which hits are shown more often than they occur.

SMILES	VACV E9 pol inh
Cc1ccc(C)c(CN(C2=NC3CS(=O)(=O)CC3S2)c2cccc(Cl)c2)c1 (configuration not stated)	89
Cc1ccc(C)c(CSC2=NCCN2C(=O)COc2ccccc2)c1	101
Cc1c(C)n(CCN(C)C)c2ccc(C(=O)OCCN(C)C)cc12	62*
CNc1nc(N2CCc3ccccc32)ncc1F	56*
O=C(c1cc(=O)c2ccccc2o1)N1CCCC1	99
COc1ccc2c(c1)oc(=O)c1ccccc12	92
O=C(c1ccccc1)c1cccn1CC(=O)N1CCCC1	99
CC(=O)Nc1nc(Br)sc1Cc1ccc(C)cc1	101
Clc1ccc2oc(-c3ccccc3)cc(=NCc3ccco3)c2c1	90
Fc1ccc(N2CCN(Cc3c[nH]c4ccccc34)CC2)cc1	81
O=C1NC(=O)C(Cc2ccc(C(=O)O)cc2)S1 (configuration not stated)	120
CC1=C(C(N)=O)C(c2ccco2)C(C(N)=O)=C(C)N1	101
CS(=O)(=O)N1CCCN2C(=O)c3ccccc3C21 (configuration not stated)	101
CCc1nnc(NC(=O)Cc2ccccc2)s1	94
Fc1ccc(Nc2ncnc3c2oc2ccccc23)cc1	100
COc1ccc(/C=C2/SC(=S)N(C)C2=O)c(OC)c1	108
O=CN1CCN(CC(O)Cn2c3ccccc3c3ccccc32)CC1 (configuration not stated)	100
CCC(=O)NCc1nc2ccccc2n1C	101
CN(C)CCSc1nc2ccccc2[nH]1	106
CC(=O)NCCCCCC(=O)O	100
CC(C)NS(=O)(=O)c1ccc(NC(=O)c2ccncc2)cc1	95
N=C1c2ccccc2CN1c1ccc2c(c1)OCCO2	104
COc1ccc2[nH]c(O)c(N=O)c2c1	100
Oc1c(Br)cc(Br)cc1C=Nc1ccccc1F	81*
CSc1nc2ccccc2n1CC(=O)N(C)C1CCCCC1	99
SMILES	VACV E9 pol inh
Cc1nc2cc(-c3ccccc3)nn2c(C)c1Sc1nccc(-c2cccnc2)n1	100
C[C@]12CCC3C(CC[C@]4(O)C[C@@H](O)CC[C@]34C=O)[C@@]1(O)CCC2C1=CC(=O)OC1 (some centres not stated)	100
O=C(O)C1C2C=CC(C2)C1C(=O)NCc1ccc2c(c1)OCO2 (configuration not stated)	100
Oc1ccc(Br)cc1C=Nc1cc2c(cc1Br)OCCO2	100
C/C(=N\N)c1ccc2ccccc2c1	83*
CCOC(=O)c1ccc(CN)cc1	98
c1coc(-c2cn3ccc4ccccc4c3n2)c1	84*
CC(C)(C)NC(=O)N1CCN(c2cc(C(F)(F)F)ccn2)CC1	78*
O=C(O)c1ccc2[nH]c3c(c2c1)CCCC3	97
COc1cccc(CNC(=O)CCS(=O)(=O)Cc2ccc(C)cc2)c1	106
C=CCN(CC=C)C(=O)CSc1ccc2ccccc2c1	85
CC(C)(C)c1csc(-c2ccc(-c3cccs3)s2)n1	100
N#Cc1cc2c(nc1S(=O)Cc1ccc(Cl)cc1)CCCC2 (configuration not stated)	100
CCCSc1nc(C)cc(=O)[nH]1	100
C[n+]1cc(-c2ccc3ccccc3n2)cc2ccccc21	85*
CN(C)Cc1cc2ccccc2[nH]1	100
Cc1ccccc1COc1ccc2oc(-c3ccccc3)c(C(=O)O)c2c1	87*
COc1ccc(N2C(=O)/C(=C\c3ccc(C(C)C)cc3)C(=O)NC2=S)cc1	100
CCOc1ccc2nc(NC(=O)C(C)C)sc2c1	115
O=C(O)C1CC=CCC1C(=O)N1CCN(C/C=C/c2ccccc2)CC1 (configuration not stated)	99
O=Nc1c(-c2c(O)[nH]c3ccccc23)[nH]c2ccccc12	83*
O=c1cc(-c2ccc(O)cc2)oc2cc(O)cc(O)c12	85*
CCCNS(=O)(=O)c1ccc2c(c1)n(C)c(=O)c(=O)n2C	105
COc1ccc(Nc2ccccc2N)cc1	96
CCS(=O)(=O)N1CCN=C1SCc1ccc(C)cc1	101
SMILES	VACV E9 pol inh
CC(C)c1ccc([C@@H]2Nc3ccc(C(=O)O)cc3[C@@H]3C=CC[C@@H]32)cc1	23*
O=C1C=CC(=O)C(Nc2ccccc2)=C1	96
NC(=O)NC(=O)CC1Nc2ccccc2NC1=O (configuration not stated)	99
CCOC(=O)CC1Sc2ccccc2N=C1SCC(=O)Nc1ccc(Cl)cc1Cl (configuration not stated)	88
CC(=C/C(=O)O)/C=C/c1ccccc1	101
CC(=O)N[C@@H](CC(C)C)C(=O)N[C@@H](CC(C)C)C(=O)N[C@H](C=O)CCCN=C(N)N	100
Cc1cc(C)n(-c2n[nH]c(=S)n2N)n1	99
O=C(CCn1c(=O)sc2ccccc21)Nc1nccs1	100
CN(C)c1ccc(C2OC(COc3ccccc3)CN(C(=O)c3ccccc3)O2)cc1 (configuration not stated)	100
CCn1c(=O)c2cc(C(=O)NCC3CCCO3)sc2c2ccccc21 (configuration not stated)	105
C[C@@]1(CO)[C@H](O)CC[C@@]2(C)[C@H]1CC[C@H]1C[C@@H]3C[C@@]12CC[C@]3(O)CO	15*
CCc1ccc(-n2c(N(C)Cc3ccccc3)nc3ccccc3c2=O)cc1	90
CCN(CC)CCOc1ccc(/C(C)=N\O)cc1	100
COc1cc(Cl)c(C)cc1NC(=O)NCc1noc2ccc(C)cc12	102
Clc1cccc(-n2cc(-c3ccccc3)c3c(NCC4CCCO4)ncnc32)c1 (configuration not stated)	102
COc1ccccc1N1CCSC1C(N)=O (configuration not stated)	100
N#C/C(=C\N1CCCCC1)S(=O)(=O)c1ccc(Cl)cc1	93
CCOC(=O)CCc1c(CC(=O)OCC)c[nH]c1/C=N/O	31*
CC1CC(=O)c2cnc(N3CCc4ccccc43)nc2C1 (configuration not stated)	100
Cc1ccc(C)n1C(CC(=O)O)C1CCCCC1 (configuration not stated)	70*
S=C(NC1CCCCC1)N1CCn2cccc2C1c1cccs1 (configuration not stated)	98
COC(=O)[C@@H](N)CCCN=C(N)N[N+](=O)[O-]	100
Oc1ccc(Br)cc1C=NCc1ccccc1	98
COc1ccc2nc(C)c3c(c2c1)OC(C)C3 (configuration not stated)	99
O=C(NCC1CCCO1)C1CCCCC1 (configuration not stated)	109
SMILES	VACV E9 pol inh
COc1ccc(C2C(C(=O)/C=C/c3ccccc3)=C(O)C(=O)N2CCO)cc1 (configuration not stated)	101
N#Cc1ccccc1N=Cc1cccc(O)c1O	86*
CN(C)/C=C/C=C1C(=O)CCCC1=O	45*
CC[C@@]1(O)C[C@H](O[C@H]2C[C@H](N(C)C)[C@H](O)[C@H](C)O2)c2c(cc3c(c2O)C(=O)c2c(O)cccc2C3=O)[C@H]1C(=O)OC	8.9*
CC(C)Cn1c(=S)[nH]c2ccccc21	99
C=CCN(CC=C)c1nn[nH]n1	60*
CCN1CCCC1CNC(=O)c1cc2c(s1)-c1ccccc1SC2 (configuration not stated)	73*
Cc1cc2cc(CNS(C)(=O)=O)ccc2n1C	97
COc1cccc(CNC(=O)c2[nH]c3cc(C)ccc3c2Sc2ccc(Cl)cc2)c1OC	95
NC(CC(=O)O)C1CCCCC1 (configuration not stated)	102
CCOC(=O)c1cc(-c2ccc(F)cc2)n(CC(=O)NC2CCCC(C)C2C)c1C (configuration not stated)	106
